Screening data from PubChem.
Sampled rows, rich in hits. Any-hit rate of the full collection: about 19%.
TDP1 cell CPT – DT40-hTDP1 cell growth loss with CPT; chicken DT40 Tdp1-/-;hTDP1 cells + 20 nM CPT, ATP luminescence, 48 h; Potency, µM (series often up to 46.2 µM), without a hit: at the highest dose activity change, negative = growth inhibition, usual class: inhibitors; 420,000 tested, 12% active; AID 686979; also: potency is read from the fitted curve at half-maximal effect; nearly all actives have a fitted effect of over 55% in size
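Chicken DT40 Tdp1-/- cells stably complemented with human TDP1 were seeded at 400 cells/well in medium containing 20 nM camptothecin, exposed to pin-transferred compounds, and grown at 37 °C for at least 48 hr. Viability was read as ATP luminescence.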
IL-1B inflam inh – inhibitors of inflammasome signaling (IL-1 beta secretion); THP-1 LPS/ATP IL-1B secretion, AlphaLISA, 16 h; hits give low values; 360,000 tested, 4.7% active; activity change, % at 57.5 µM; in the data active = activity change below about -50%; inconclusive = mostly about -30% to -49%
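Secreted IL-1B measured by AlphaLISA bead assay after 16 h compound exposure of THP-1 cells; compounds (final up to 57.5 uM) added 1 h before LPS (250 ng/mL) and ATP (1.25 mM) stimulation; lower signal means less secretion.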
HT1080 IDH1KD tx – HT-1080 IDH1 knockdown cell toxicity (counter line). HT-1080 IDH1 knockdown viability, ATP luminescence, 48 h. Potency, µM (top dose mostly 46.1 µM), for the others: top-dose activity, negative = toxicity, most hits filed as cytotoxic. 360,000 tested, 2% active. AID 686971;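 also: potency is read from the fitted curve at half-maximal effect; 0% = DMSO wells and -100% = cell-free medium wells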
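Knockdown cells (IDH1KD HT-1080) received compounds 2 h after plating at 750 cells/well and were kept 48 h at 37 °C in 5% FBS RPMI. A CellTiter-Glo luminescence read gave % activity for curve fitting.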
DT40 TDP1 no CPT – qHTS for Inhibitors of human tyrosyl-DNA phosphodiesterase 1 (TDP1): qHTS in cells in absence of CPT; DT40 Tdp1-/- hTDP1 cells, no CPT, ATP luminescence, 48 h; AID 686978, 2013; Potency, µM (highest dose often 46.2 µM), for the others: at the top dose activity change, negative = growth inhibition, most hits filed as inhibitors; 420,000 tested, 15% active; also: potency is read from the fitted curve at half-maximal effect; nearly all actives have a fitted effect of over 55% in size
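Chicken DT40 Tdp1-/- cells stably complemented with human TDP1 were seeded at 400 cells/well with DMSO in place of 20 nM camptothecin. After compound pinning, cells grew at least 48 hr at 37 °C; viability read by CellTiter-Glo luminescence.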
HT1080NT lethal – kills 2HG-producing HT-1080-NT fibrosarcoma cells | AID 686970 | 360,000 tested, 1.6% active | Potency, µM (top dose mostly 46.1 µM), inactives show at the top dose activity, negative = less viability, actives largely listed as cytotoxic | HT-1080-NT fibrosarcoma viability, CellTiter-Glo ATP luminescence, 48 h;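 also: NT is the 2HG producing partner of a matched IDH1 knockdown line; potency is read from the fitted curve at half-maximal effect; 0% = DMSO-treated cells and -100% = media-only wells without cells; nearly all actives have a fitted effect of over 55% in size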
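HT-1080-NT fibrosarcoma cells (2HG-overproducing), 750 cells/well in RPMI with 5% FBS, dosed after 2 h and incubated 48 h at 37C. CellTiter-Glo luminescence normalized to DMSO and no-cell wells; concentration-response curves fitted and classed.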
An asterisk follows results filed as active; ? = inconclusive; / = not tested or not shown; ! = not confirmed by another sample. Unless noted, calls follow the shape of the dose curve; as a rule, active = well fitted curve in the direction sought with a large enough effect; inconclusive = small, poorly fitted or top-dose-only effect, or another doubt; inactive = no such curve, though single readings can be large; an effect the other way counts as inactive or inconclusive. Unless noted, % is scaled to controls: 0 for no effect and ±100 for the full control effect.

SMILES	TDP1 cell CPT	IL-1B inflam inh	HT1080 IDH1KD tx	DT40 TDP1 no CPT	HT1080NT lethal
CN(C)S(=O)(=O)c1ccc(Cl)c(NC(=O)CN2CCN(c3ccccn3)CC2)c1	?	28	18%	23µM*	14%
CCOc1cc(/C=N/NC(=O)CN(CCc2ccccc2)S(=O)(=O)c2ccc(NC(C)=O)cc2)ccc1O	?	?	-18%	18µM*	?
Cc1cc(C)cc(NC(=O)CSc2ccc(-c3cccs3)nn2)c1	?	-72*	-28%	21µM*!	-19%
CNS(=O)(=O)c1cc(O)c2c(S(=O)(=O)NC)cccc2c1	-19%	0	11%	-1%	9%
O=C(NC(=O)c1cccc(F)c1)OC[C@@H]1CCCN2CCCC[C@H]12	10%	4	0%	-8%	19%
C=CCn1c(SCCC)nc2ccccc2c1=O	-8%	/	/	?	/
Cc1ccc(CNC(=O)CN2C(=O)NC(C)(c3ccc(Cl)cc3)C2=O)cc1 (configuration not stated)	-18%	-52*	-2%	-18%	-6%
Cc1ccc(NS(=O)(=O)c2ccc(C(=O)NCCCN3CCCC3=O)cc2)cc1C	13µM*	1	-21%	23µM*	-16%
COc1cc2c(O)c3c(c(-c4ccc5c(c4)OCO5)c2cc1OC)C(=O)OC3	1.8µM*	-19	2.5µM*	3.3µM*	2.5µM*
C#CCOCCOCCOCCNc1nc(N2CCOCC2)nc(N2CCN(C(=O)CCCCCCCCCCNC(=O)[C@@H]([C@H](C)CC)n3cc(CCCCCN)nn3)CC2)n1	?	2	-24%	?	-20%
O=C(CN1CCN(S(=O)(=O)c2ccc3c(c2)OCCO3)CC1)Nc1cccc(F)c1	-21%	-17	-13%	-25%	-14%
CCOc1ccc(NC(=O)C(C)NC(=O)c2ccccc2Cl)cc1S(=O)(=O)N1CCCC1 (configuration not stated)	-16%	6	16%	15%	-1%
CCOC(=O)C1=C(N)Oc2cc(O)ccc2C1c1cccnc1 (configuration not stated)	23µM*	17	0%	?	-1%
CC(C)c1ccc(C(=O)Nc2ccc(N3CCOCC3)cc2)cc1	18µM*	7	?	21µM*	?
Cc1cccc(NC(=S)NNC(=O)c2ccccc2Br)c1	?	9	-1%	?	1%
O=C(c1cccs1)N(Cc1cccnc1)c1nc2c(Cl)cccc2s1	-21%	/	/	?	/
CCCCCC(=O)Nc1ccc(C(=O)COC(=O)Cn2cnc3c2c(=O)n(C)c(=O)n3C)cc1	-1%	18	9%	2%	2%
O=C(N/N=C(\Cc1ncc[nH]1)c1ccccc1)c1cccnc1	4.6µM*	101	?	4.6µM*	?
C(=N\Nc1nccc(-c2cccnc2)n1)/c1ccccc1	0.033µM*	-54*	-15%	?	1%
O=C(Nc1ccc(OC(F)F)c(Cl)c1)c1cccc(OC(F)F)c1	?	-55*	?	?	?
COc1cc(NC(=O)C(C)Oc2ccccc2)ccc1NC(=O)COc1ccccc1 (configuration not stated)	?	-26	3%	?	6%
CN1CCN(S(=O)(=O)c2ccc(Cl)cc2)CC1	14%	1	7%	-3%	5%
COc1ccc(CNC(=O)C2Cc3c(-c4ccc5c(c4)OCO5)ccnc3O2)cc1OC (configuration not stated)	18µM*	-5	?	12µM*	?
N#Cc1c(N)n(-c2ccc(N)cc2)c2nc3ccccc3nc12	16%	-24	-4%	-28%	?
